In the library only some 0.89% were active in any assay of this set; here they are far more common.
Htt clearance: compounds clearing mutant huntingtin protein; inhibition, % at 1.5 µM; HeLa Exon1htt(103Q)mCFP, aggregate imaging; zero = plate's median compound well; AID 853; hit rate 0.42% among 47,000;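 active = inhibition of aggregate fluorescence above about 70%, also judged a hit by eye on the cell image, limit read from the data, passing the limit was not always enough; inconclusive = no rule stated for this call; inactive = not judged a hit on image review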;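 note: cells exposed to compound for three days before fixation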
WNV NS2B-NS3 inh: inhibitors of West Nile virus NS2B-NS3 protease; P06935; WNV NS2B-NS3 protease, fluorogenic substrate Ex360/Em465; active compounds read low; z-score (test concentration not listed); hit rate 0.18% among 65,000; in the data active = z-score below about -3
Target sequence (P06935 1371-1501 limits assumed): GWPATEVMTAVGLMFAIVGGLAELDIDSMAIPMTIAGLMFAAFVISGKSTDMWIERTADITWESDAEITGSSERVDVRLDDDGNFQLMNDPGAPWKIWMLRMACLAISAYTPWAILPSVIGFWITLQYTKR
Target sequence (P06935 1502-1679 limits assumed): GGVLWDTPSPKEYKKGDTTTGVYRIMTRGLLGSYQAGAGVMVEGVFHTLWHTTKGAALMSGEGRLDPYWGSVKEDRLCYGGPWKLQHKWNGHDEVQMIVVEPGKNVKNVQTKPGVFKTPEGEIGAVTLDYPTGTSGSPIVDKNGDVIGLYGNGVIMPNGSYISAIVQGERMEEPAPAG
DUSP1 inh: blocks human MKP-1 phosphatase activity | P28562 | hit rate 0.15% among 65,000 | AID 374 | inhibition, %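 (compounds tested at a single concentration somewhere between 10 and 100 µM)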 | recombinant MKP-1, OMFP hydrolysis fluorescence;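 active = inhibition above about 50%, limit read from the data; inconclusive = inhibition over screen mean plus 3 SD, below that limit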;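 note: 0% = DMSO max control wells and 100% = wells with enzyme stopped by NaOH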
Hsp90 block: displaces geldanamycin probe from tumor Hsp90; AID 429; inhibition, % at 30 µM; P07900; NCI-N417 lysate Hsp90, Cy3B-geldanamycin FP displacement; hit rate 0.35% among 64,000;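 active = inhibition above 50%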;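 note: 0% = tracer plus lysate wells and 100% = tracer alone without lysate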
MMP13 inh: MMP13 (human) collagenase inhibition. inhibition, % at 4 µM. P45452. AID 570. hit rate 0.07% among 65,000. MMP-13 fTHP FRET cleavage, Mca fluorescence;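 active = inhibition above the mean of compound-free control plate wells plus 3 SD, cut at about 14% in these data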;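 note: 0% = DMSO wells and 100% = wells with reference MMP-13 inhibitor after basal subtraction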
Cdc25B inh: inhibitors of human Cdc25B phosphatase; hit rate 0.1% among 65,000; AID 368; P30305; inhibition, %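 (compounds tested at 10 µM final in the well)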; recombinant Cdc25B, OMFP fluorescence Ex485/Em525; in the data active = inhibition above about 50%
The depositor's hits bear a star; ? = inconclusive; . = no result shown.

SMILES	Htt clearance	WNV NS2B-NS3 inh	DUSP1 inh	Hsp90 block	MMP13 inh	Cdc25B inh
CN(C)c1nc(SCC#N)nc(N(C)C)n1	72*	0.87	-12	-10	4	-4
CCOC(=O)COc1ccc(S(=O)(=O)N2CCN(c3ccccc3F)CC2)cc1	82*	-0.3	0	0	-3	-6
CCc1ccccc1NC(=O)CSC1=C(C#N)C(c2ccc3c(c2)OCO3)C2=C(CCCC2=O)N1 (stereo not given)	73*	0.88	-1	-4	-7	1
CC(C)(C)OC(=O)n1ccc2c(NCCCN)ncnc21	.	.	.	-1	.	.
CCCn1c(SCC(=O)Nc2cc(Cl)ccc2OC)n[nH]c1=O	-49	.	.	.	.	.
COc1cc(NCCCC(C)=NO)c2nccc(Cl)c2c1	.	.	.	1	.	.
CCCn1c(SCC(=O)Nc2sc(C)c(C)c2C(=O)OC)nc2c1c(=O)n(C)c(=O)n2C	.	-3.8*	29	3	-2	2
COc1cccc(OC)c1C(=O)Nc1cccc(C(C)=O)c1	7	-0.66	-6	0	3	-1
Cn1c(=O)oc2cc(S(=O)(=O)NCCC(=O)NC3CCCC3)ccc21	.	-0.95	52*	0	-3	-19
CCC1(O)CC2CN(CCc3c([nH]c4ccccc34)[C@@](C(=O)OC)(c3cc4c(cc3OC)N(C)C3[C@]45CCN4CC=C[C@@](CC)([C@@H](OC(C)=O)[C@]3(O)C(=O)OC)[C@H]45)C2)C1 (stereo not given in full)	.	.	.	0	.	.
O=C(CSc1nccn1Cc1ccccc1)NCc1ccccc1	20	.	.	.	.	.
COc1cc(NC(=O)Nc2cccc(C(C)=O)c2)cc(OC)c1OC	75*	-0.37	17	-2	-8	0
CCN1C(=O)c2cccc3c(NC(=O)c4ccc(S(=O)(=O)N5CCOCC5)cc4)ccc1c23	72*	1.6	34	0	1	-10
COc1cc(C)nc(Oc2ccc(OCCOc3ccc(C)cc3)nn2)n1	1	-8.5*	-26	0	1	15
COc1cccc(C(=O)NC2CC3CCCC(C2)N3CC(=O)Nc2ccccc2)c1 (stereo not given)	.	-0.49	9	95*	0	7
CCCCn1nc(-c2ccccc2)c2nc3ccccc3nc21	74*	.	.	.	.	.
O=C(CSc1ncnc2c1oc1ccccc12)Nc1ccc2c(c1)OCCO2	73*	0.11	28	-4	4	3
COc1ccc(C2c3c(oc4c(C)cc(C)cc4c3=O)C(=O)N2Cc2cccnc2)cc1OC (stereo not given)	.	0.88	-11	3	-8	0
C[C@H](Cc1ccccc1)Nc1ncnc2c1ncn2[C@@H]1O[C@H](CO)[C@H](O)C1O (stereo not given in full)	.	.	.	2	.	.
Cc1cc(Cl)ccc1OCC(=O)N1CCCCC1	.	0.15	0	-6	-1	2
O=C(OCc1nnc(-c2ccccc2)o1)c1ccc(S(=O)(=O)NCc2ccco2)cc1	71*	-0.4	6	-7	2	23
NC/C=C/C(=O)O	.	.	.	-2	.	.
O=C1C2=C(Nc3ccccc3SC2c2ccco2)c2ccccc21 (stereo not given)	74*	0.18	10	-2	-4	4
CN1C(=O)/C(=C2/C=CC=CN2C)OC1=S	18	-1.8	3	-5	-6	4
CCOC(=O)N1CCN(C2=CC(=O)OC23CCCCC3)CC1	-17	-5.2*	19	-1	1	2
SMILES	Htt clearance	WNV NS2B-NS3 inh	DUSP1 inh	Hsp90 block	MMP13 inh	Cdc25B inh
COc1cccc(Nc2ncnc3ccccc23)c1	10	.	.	.	.	.
Cc1ccc(C2CC(=O)N(c3ccc(F)cc3)C3=C2C(=O)CCC3)cc1 (stereo not given)	79*	.	.	.	.	.
c1ccc2[nH]c(SCc3ccc(-c4nnco4)cc3)nc2c1	32	0.84	3	94*	2	-5
O=C(CN(Cc1ccccc1)S(=O)(=O)c1ccc(F)cc1)NCCC1=CCCCC1	76*	.	.	.	.	.
CCN1CCN(C(=O)c2sc3nc(C)nc(N4CCC(C)CC4)c3c2C)CC1	.	-0.53	8	-1	0	9
CCSCCOC(=O)C1=C(C)NC2=C(C(=O)CCC2)C1c1coc2ccccc2c1=O (stereo not given)	16	0.15	50*	1	1	-4
CCSCCOC(=O)C1=C(C)NC(=O)NC1c1ccccc1 (stereo not given)	.	-0.92	2	88*	-1	-8
O=C(O)c1ccc(CN2CCCCC2)o1	.	0.13	17	1	-2	1
CCOC(=O)NC1(Nc2ccc(Cl)cn2)Oc2ccccc2O1	.	0.48	-4	50*	-4	-15
CC1(C)CCC=[N+]1[O-]	.	.	.	-1	.	.
COC(=O)CSc1nc2sc3c(c2c(=O)n1-c1ccccc1)CCN(C)C3	5	-0.87	-3	-4	-28	6
CC1C(=O)N(C)C(=O)c2nc[nH]c21 (stereo not given)	.	.	.	0	.	.
CN1CCc2c(cc(O)c(O)c2Cl)C(c2cccc(Cl)c2)C1 (stereo not given)	.	.	.	81*	.	.
C=Cc1c(C)c2cc3[nH]c(cc4nc(cc5nc(cc1[nH]2)C(C)=C5CCC(=O)O)C(CCC(=O)O)=C4C)c(C)c3C=C	.	.	.	139*	.	.
CCC(=O)NC(Nc1ncc(C)s1)(C(=O)OC)C(F)(F)F (stereo not given)	70*	.	.	.	.	.
COc1ccc(OC)c(C(c2nnnn2C2CCCC2)N2CCc3ccccc3C2)c1 (stereo not given)	73*	0.03	-15	-4	-2	-2
CCCN1CCCc2cc(CN)ccc21	.	-0.87	23	80*	-4	38
COc1ccc(-n2nnnc2SCC(=O)Nc2ccc3c(c2)OCCO3)cc1OC	26	-0.24	14	-1	-3	5
COc1cc(NC(C)=O)c2ncccc2c1	.	.	.	2	.	.
Cc1onc(-c2ccccc2Cl)c1C(=O)Nc1ccc2c(c1)OCO2	.	2.2	-4	1	-4	-8
O=C(O)c1cc2cc(Cc3cccnc3)ccc2o1	.	.	.	-4	.	.
CCOC(=O)C1CCN(S(=O)(=O)c2ccc(C(=O)OC)cc2)CC1	.	-5.5*	6	2	5	-5
O=C1C(=C(O)c2ccccc2)C(=O)c2ccccc21	-17	1.1	6	-3	1	-8
Cc1noc(C(=O)Nc2ccc3c(c2)OCO3)c1Cl	18	-0.23	-4	60*	8	-4
CCOC(=O)/C(C#N)=C1/C=Nc2ccccc2N1	.	2.7	6	-1	14*	2
SMILES	Htt clearance	WNV NS2B-NS3 inh	DUSP1 inh	Hsp90 block	MMP13 inh	Cdc25B inh
CN1CCc2cc(O)c(O)cc2C(c2ccccc2)C1 (stereo not given)	.	.	.	59*	.	.
CCOC(=O)C1CCCN(S(=O)(=O)c2cc(OCC(N)=O)c(C)cc2Cl)C1 (stereo not given)	71*	1.4	8	-1	0	-11
Cc1cc(C)n(CCc2nc(-c3cccs3)cs2)n1	?	0.05	-11	1	-3	-2
CCOC(=O)c1ccc2nc(NC(NC(C)=O)(C(=O)OC)C(F)(F)F)sc2c1 (stereo not given)	.	-0.28	-3	-1	-8	16
O=C(OCc1cnc(Cl)s1)c1cccc(Cl)c1Cl	16	.	.	.	.	.
CN1CCC2=C(CCCC2CCc2ccc(Cl)c(Cl)c2)C1 (stereo not given)	.	.	.	0	.	.
COc1cc2c(cc1OC)C(c1cc3cc4c(cc3[nH]c1=O)OCO4)N(C(=O)C(C)C)CC2 (stereo not given)	84*	.	.	.	.	.

Assay outcomes deposited in PubChem by several laboratories.
